The values below come from PubChem BioAssay (Tox21).

Inconclusive results are not listed. A call without a number means that no potency is given here. Activity calls are given as the source filed them. Calls come from the whole dose curve; as a rule, active = well fitted activation curve with a large enough effect in the repeat runs; inconclusive = weak or mixed curves; inactive = flat fitted curve, though single readings scatter.
Potency is the fitted concentration of half-maximal effect.

A short description of the assay: A CellTox Green Cytotoxicity Assay to monitor cytotoxicity in HepG2 cells - 32 hour (AID 1224883). Note: nearly all actives have a fitted effect of over 50% in size. The settings on record: CellTox Green fluorescence; series mostly up to 76.8 µM. The text has this:
National Center for Advancing Translational Sciences [NCATS]
NIH Chemical Genomics Center [NCGC]
U.S. Environmental Protection Agency [EPA]
National Institutes of Environmental Health Sciences [NIEHS]
National Toxicology Program [NTP]
Cell-based models are critical for drug discovery. Determining the natural cytotoxic effects resulting from test compounds is an essential research activity. A CellTox Green Cytotoxicity Assay to monitor cytotoxicity in real time of continues cell culture during 40 hours of the compound treatment was used to screen Tox21 10K library compounds in HepG2 cells. CellTox Green Cytotoxicity Assay is a nonlytic, homogeneous, biofluorescent method to measure cytotoxicity in cell culture after experimental manipulation. The assay system uses a proprietary asymmetric cyanine dye that is excluded from viable cells but preferentially stains the dead cell's DNA. […] Viable cells produce no appreciable increases in fluorescence. Therefore, the fluorescence signal produced by the binding interaction with dead cell DNA is proportional to cytotoxicity.
The mixture of HepG2 cell suspension and reagents were dispensed at 600cells/6 ul/well in 1536-well tissue culture treated black solid bottom plates using a Multidrop dispenser. After the assay plates were incubated at a 37 C/5% CO2 incubator for 5 hours, 23 nL of compounds dissolved in DMSO, positive and negative controls was transferred to the assay plate by a pintool work station. The plates were incubated at 37 C for 40 hours. The fluorescence intensity were measured at 0h, 8h, 16h, 24h, 32h and 40h time points using ViewLux plate reader during compound treatment.
Turning to `O=[N+]([O-])c1ccc(CO)cc1`, the Potency result was “inactive”.
With `Nc1ccc(Cl)c([N+](=O)[O-])c1`, the Potency entry was “inactive”.
Next, `O=C1OC(=O)c2cc(-c3ccc4c(c3)C(=O)OC4=O)ccc21`: “inactive”.
The entry for `C1CCSC1` is “inactive”; for `Cc1ccc(C2OC[C@@H]3OC(c4ccc(C)cc4)O[C@H]([C@H](O)CO)[C@@H]3O2)cc1` (stereo not given in full) it is “inactive”.
With `CN1CCN(CCCN2c3ccccc3Sc3ccc(Cl)cc32)CC1`, the Potency was 23.9 µM (active).
Next, `O=C(Nc1ccc([N+](=O)[O-])cc1)Nc1ccc([N+](=O)[O-])cc1` (tested in a mixture with another compound): 21.3 µM (active); `Nc1ccc2c(S(=O)(=O)O)cccc2c1S(=O)(=O)O`: “inactive”; `CCN(CC)c1ccc(C=O)cc1`: “inactive”.
Regarding `CCCCCCCCCCCC(=O)Cl`, the Potency entry was “inactive”.
In the case of `c1ccc2occc2c1`, the Potency entry is “inactive”.
Next, `C=COCCCC`: “inactive”; `O[Si](c1ccccc1)(c1ccccc1)c1ccccc1`: “inactive”; `Clc1ccc2c(Cl)ccnc2c1`: “inactive”.
Next, `CC(C)=NNC(N)=S`: “inactive”; `CCCCC/C=C\C=C\C(=O)OCC`: 25.6 µM (active).
The entry for `Cc1ccc(C=O)cc1` is “inactive”.
In the case of `C/C(=C\c1ccc(C(=O)O)cc1)c1ccc2c(c1)C(C)(C)CCC2(C)C`, the Potency entry is “inactive”.
The entry for `CC/C=C(\C)C=O` is “inactive”; for `S=C1NC=NC2N=CNC12` (stereo not given) it is “inactive”; for `O=C(CCN1CCC(c2ccccc2)C1)c1ccc2c(c1)OCCO2` (stereo not given) it is 26.8 µM (active).
For the molecule `CCCCCCCCCC[N+](C)(CCCCCCCCCC)CCC[Si](OC)(OC)OC`, the Potency was 21.9 µM (active).
`Nc1cccnc1N`: the Potency result was “inactive”.
Next, `CCN(CCC#N)c1ccc(N=Nc2ccc([N+](=O)[O-])cc2)cc1`: “inactive”; `C[C@H]1O[C@@H](O[C@H]2CC[C@@]3(C)[C@H](CC[C@@H]4[C@@H]3C[C@@H](O)[C@]3(C)[C@@H](C5=CC(=O)OC5)CC[C@]43O)C2)C[C@H](O)[C@@H]1O[C@H]1C[C@H](O)[C@H](O[C@H]2C[C@H](O)[C@H](O[C@@H]3O[C@H](CO)[C@@H](O)[C@H](O)[C@H]3O)[C@@H](C)O2)[C@@H](C)O1`: “inactive”.
As for `C=C(C)CCO`, the Potency result is “inactive”.
For `CCC(O)CO` (stereo not given), the Potency result was “inactive”.
The entry for `CCCC(C)C=O` (stereo not given) is “inactive”.
In the case of `CN1CCN(C)CC1`, the Potency entry is “inactive”.
Next, `Nc1c(Br)cc([N+](=O)[O-])cc1Br`: “inactive”; `[Cl][Sc]([Cl])[Cl]`: “inactive”.
Regarding `CCc1cccc(CC)c1`, the Potency entry is “inactive”.
Next, `CCOc1nc(F)cc2nc(S(=O)(=O)Nc3c(Cl)cccc3C(=O)OC)nn12`: “inactive”.
Next, `O=C1C=CC(=O)N1c1cccc(N2C(=O)C=CC2=O)c1`: 11 µM (active).
As to `O=C(NCc1ncc(C(F)(F)F)cc1Cl)c1c(Cl)cccc1Cl`, the Potency is 21.9 µM (active).
The entry for `O=c1[nH]cccc1O` is “inactive”.
The entry for `CC1=CC[C@@H](C(C)(C)O)CC1` is “inactive”; for `CN[C@H]1CC[C@@H](c2ccc(Cl)c(Cl)c2)c2ccc(S(N)(=O)=O)cc21` it is 13.8 µM (active).
Next, `CC(C)c1ccc2sc3ccccc3c(=O)c2c1`: “inactive”.
Turning to `C/C=C/C(=O)OCC(C)C`, the Potency result is “inactive”.
